For 63 molecules, cytotoxicity call results are on record in the antibiotic and cytotoxicity screens of Wong et al. (2023).

About 3,300 (8.5%) of roughly 39,000 compounds were called active. This is one part of a sample in which actives are shown more often than they occur.

This experiment has as its system HepG2. In words: cytotoxicity call (relative viability < 0.9). As to conditions: 10 µM.
For the molecule `C[C@@H]1CN([C@H](C)CO)C(=O)CCCn2nncc2CO[C@H]1CN(C)C(=O)Nc1ccc(C(C)(C)C)cc1`, the cytotoxicity call is “inactive”.
In the case of `COc1ccc(S(=O)(=O)N(C)C[C@H]2Oc3ccc(NC(=O)c4ccncc4)cc3CC(=O)N([C@H](C)CO)C[C@@H]2C)cc1`, the cytotoxicity call was “inactive”.
Turning to `Cc1noc(C)c1NC(=O)Nc1ccc2c(c1)C(=O)N([C@H](C)CO)C[C@H](C)[C@H](CN(C)Cc1ccc(Cl)c(Cl)c1)O2`, the cytotoxicity call is “inactive”.
In the case of `CO/N=C1\C[C@]2(C[C@@H]3C[C@@H](C/C=C(\C)C[C@@H](C)/C=C/C=C4\CO[C@@H]5[C@H](O)C(C)=C[C@@H](C(=O)O3)[C@]45O)O2)O[C@H](/C(C)=C/C(C)C)[C@H]1C`, the cytotoxicity call was “active”.
On to `C[C@@H]1CN([C@@H](C)CO)C(=O)c2cc(NC(=O)Nc3cccc4ccccc34)ccc2O[C@@H]1CN(C)CC1CCCCC1`, for which the cytotoxicity call was “inactive”.
Consider `COc1ccc(S(=O)(=O)Nc2cccc3c2O[C@H](CN(C)Cc2ccc(-c4ccccc4)cc2)[C@H](C)CN([C@@H](C)CO)C3=O)cc1`, for which the cytotoxicity call was “inactive”.
Regarding `C[C@@H]1CN([C@@H](C)CO)C(=O)c2cc(NC(=O)Nc3ccc(C(F)(F)F)cc3)ccc2O[C@@H](C)CCCCO[C@H]1CN(C)C(=O)Nc1cccc2ccccc12`, the cytotoxicity call was “inactive”.
Consider `COc1ccc(CN(C)C[C@@H]2OCCCC[C@H](C)Oc3ccc(NC(=O)Nc4c(C)noc4C)cc3C(=O)N([C@@H](C)CO)C[C@H]2C)cc1`, for which the cytotoxicity call is “inactive”.
To `C=CCOC(=O)[C@H]1[C@@H]2C(=O)O[C@@H](c3ccccc3)[C@@H](c3ccccc3)N2[C@@H](c2ccc(OCCOC(=O)[C@H]3C[C@H]4C(=O)N[C@@H](CC(C)C)C(=O)N4[C@H]3c3ccc(O)cc3)cc2)[C@]12C(=O)Nc1ccccc12` belongs “inactive”; to `C[C@@H]1CCCCO[C@@H](CN(C)Cc2ccc(Cl)c(Cl)c2)[C@H](C)CN([C@H](C)CO)C(=O)c2cc(NS(=O)(=O)c3cccs3)ccc2O1`, “inactive”.
As for `C[C@H](CO)N1C[C@H](C)[C@@H](CN(C)S(=O)(=O)c2ccc(Cl)cc2)OCCCC[C@H](C)Oc2ccc(NC(=O)Nc3ccc(F)cc3)cc2C1=O`, the cytotoxicity call is “inactive”.
To `CC(=O)N1CCC(C(=O)O)CC1` belongs “inactive”; to `CNS(=O)(=O)c1cc(OC)ccc1OC`, “inactive”.
`CN(CC(=O)NCc1ccccn1)S(=O)(=O)c1cc(Br)cnc1N`: the cytotoxicity call was “active”.
`O=c1c(O)c(-c2ccc(O)c(O)c2)oc2c(O[C@@H]3O[C@H](CO)[C@H](O)[C@@H](O)[C@H]3O)c(O)cc(O)c12`: the cytotoxicity call was “active”.
The result for `CCOC(=O)CCCCCC(=O)Nc1ccc2c(c1)C(=O)N([C@@H](C)CO)C[C@@H](C)[C@H](CN(C)S(=O)(=O)c1cccs1)OCCCC[C@H](C)O2` reads “inactive”; that for `Cc1ccc(S(=O)(=O)N(C)C[C@H]2Oc3ccc(NS(C)(=O)=O)cc3C(=O)N([C@H](C)CO)C[C@@H]2C)cc1`, “inactive”; that for `CNC[C@@H]1OCCCC[C@H](C)Oc2ccc(NC(=O)Nc3ccc(C(F)(F)F)cc3)cc2C(=O)N([C@H](C)CO)C[C@H]1C`, “inactive”.
In the case of `CC(C)NC(=O)Nc1ccc2c(c1)CC(=O)N([C@H](C)CO)C[C@H](C)[C@H](CN(C)S(=O)(=O)c1cccs1)O2`, the cytotoxicity call is “inactive”.
For `O=C(/C=C/c1cccc(-c2cn(CC[C@@H]3OC(=O)[C@H](Cc4ccccc4)N4CC5=CC(=O)[C@H](C6CC6)[C@H]5[C@H]34)nn2)c1)NO`, the cytotoxicity call was “inactive”.
Consider `O=[N+]([O-])c1ncn(Cc2ccccn2)n1`, for which the cytotoxicity call is “inactive”.
For the molecule `C[C@@H]1CCCCO[C@H](CN(C)CC2CCCCC2)[C@H](C)CN([C@@H](C)CO)C(=O)c2cc(NS(=O)(=O)c3cccs3)ccc2O1`, the cytotoxicity call is “active”.
For `C[C@@H]1CCCCO[C@@H](CN(C)S(=O)(=O)c2ccccc2)[C@H](C)CN([C@H](C)CO)C(=O)c2cc(NS(=O)(=O)c3ccc(Cl)cc3)ccc2O1`, the cytotoxicity call was “inactive”.
As for `C[C@@H]1CCCCO[C@@H](CN(C)Cc2ccc(Cl)c(Cl)c2)[C@@H](C)CN([C@@H](C)CO)C(=O)c2cc(NC(=O)Nc3ccccc3)ccc2O1`, the cytotoxicity call is “inactive”.
The result for `C[C@H](CO)N1C[C@H](C)[C@H](CN(C)Cc2ccc(Oc3ccccc3)cc2)Oc2ccc(NC(=O)Nc3ccc(C(F)(F)F)cc3)cc2CC1=O` reads “active”.
Take `O=C(C[C@H]1CC[C@@H]2[C@H](COC[C@H](O)CN2C(=O)c2cnccn2)O1)N1CCN(c2ccccc2)CC1`: the cytotoxicity call is “inactive”.
Turning to `C[C@H]1CCCCO[C@H](CN(C)Cc2ccccc2)[C@@H](C)CN([C@@H](C)CO)C(=O)c2cc(NC(=O)Nc3ccc(F)cc3)ccc2O1`, the cytotoxicity call is “active”.
To `Cc1cncc2cccc(S(=O)(=O)N3CC[C@H](N(C/C=C/c4ccc(Br)cc4)C/C=C/c4ccc(Br)cc4)C3)c12` belongs “inactive”; to `COc1ccc(NC(=O)Nc2cccc3c2O[C@@H](CN(C)Cc2ccc(-c4ccccc4)cc2)[C@@H](C)CN([C@@H](C)CO)C3=O)cc1`, “inactive”.
As to `C[C@H]1CN([C@@H](C)CO)S(=O)(=O)c2ccc(-c3ccncc3)cc2O[C@@H]1CN(C)Cc1ccc(Oc2ccccc2)cc1`, the cytotoxicity call is “inactive”.
As for `CCCCCCCCNC[C@@H](O)[C@H](O)[C@@H](O)[C@@H](O)CO`, the cytotoxicity call is “inactive”.
Turning to `C[C@H]1CN([C@@H](C)CO)C(=O)CCCn2cc(nn2)CO[C@@H]1CN(C)S(=O)(=O)c1ccc(-n2cccn2)cc1`, the cytotoxicity call is “inactive”.
To `C=CCOc1ccc(C(=O)C2=C(O)C(=O)N(CCCN3CCOCC3)[C@@]23C(=O)N(C)c2ccccc23)cc1C` belongs “inactive”; to `Cc1cc2nc3c(=O)[nH]c(=O)nc-3n(C[C@H](O)[C@H](O)[C@H](O)COP(=O)(O)O)c2cc1C`, “inactive”; to `C[C@H]1CN([C@@H](C)CO)C(=O)c2cc(NC(=O)Cn3cnnn3)ccc2O[C@H]1CN(C)S(C)(=O)=O`, “inactive”.
As to `C[C@@H]1CCCCO[C@H](CN(C)C(=O)Nc2ccc(C(F)(F)F)cc2)[C@H](C)CN([C@@H](C)CO)C(=O)c2cc(NS(=O)(=O)c3ccc(Cl)cc3)ccc2O1`, the cytotoxicity call was “inactive”.
`Cc1ccc(S(=O)(=O)Nc2ccc3c(c2)C(=O)N([C@H](C)CO)C[C@H](C)[C@@H](CN(C)Cc2ccc4c(c2)OCO4)OCCCC[C@H](C)O3)cc1`: the cytotoxicity call was “inactive”.
Consider `Cc1ccccc1S(=O)(=O)N(C)C[C@@H]1Oc2ccc(NC(=O)Nc3cc(Cl)cc(Cl)c3)cc2CC(=O)N([C@@H](C)CO)C[C@@H]1C`, for which the cytotoxicity call is “inactive”.
On to `Cc1ccc(S(=O)(=O)N(C)C[C@@H]2Oc3c(NC(=O)C4CC4)cccc3C(=O)N([C@H](C)CO)C[C@@H]2C)cc1`, for which the cytotoxicity call is “inactive”.
For `CC(C)NC(=O)Nc1ccc2c(c1)CC(=O)N([C@@H](C)CO)C[C@@H](C)[C@@H](CN(C)Cc1ccc(Oc3ccccc3)cc1)O2`, the cytotoxicity call was “inactive”.
Turning to `C[C@H]1CN([C@@H](C)CO)C(=O)Cc2cc(NC(=O)Nc3cccc4ccccc34)ccc2O[C@@H]1CN(C)Cc1ccc(Oc2ccccc2)cc1`, the cytotoxicity call is “inactive”.
To `CCCCCCCCCCCCCCCC[N+](C)(C)CCN(Cc1ccc(OC)cc1)c1ncccn1` belongs “active”; to `COc1ccc2c(-c3ccc(Cl)cc3)c(C)oc2c1`, “active”.
Turning to `CC1=NNC(=O)CC1`, the cytotoxicity call is “inactive”.
For `O=C(OCc1cccc(O)c1O[C@@H]1O[C@H](CO)[C@@H](O)[C@H](O)[C@H]1O)[C@]1(O)C(=O)[C@@H]2C=C[C@H]1c1c2ccc(O)c1O`, the cytotoxicity call was “inactive”.
In the case of `NCC(=O)NC1CCCCC1`, the cytotoxicity call was “inactive”.
For the molecule `C[C@H]1CN([C@@H](C)CO)C(=O)c2cc(NC(=O)Nc3ccc4c(c3)OCO4)ccc2O[C@H]1CN(C)Cc1ccc(Oc2ccccc2)cc1`, the cytotoxicity call is “inactive”.
On to `C[C@@H]1CN([C@H](C)CO)C(=O)c2cc(NC(=O)Nc3ccc(C(F)(F)F)cc3)ccc2O[C@H]1CN(C)C(=O)NC1CCCCC1`, for which the cytotoxicity call was “inactive”.
The result for `C[C@H](CO)N1C[C@H](C)[C@@H](CN(C)Cc2ccc(C(F)(F)F)cc2)OCCCC[C@H](C)Oc2ccc(NC(=O)Nc3ccc4c(c3)OCO4)cc2C1=O` reads “inactive”; that for `C[C@@H]1CCCCO[C@H](CN(C)Cc2ccccc2)[C@@H](C)CN([C@@H](C)CO)C(=O)c2cc(NC(=O)NC3CCCCC3)ccc2O1`, “active”.
`CC(C)(C)[S@@](=O)N1Cc2cc(C(=O)N3CCCCC3)nc(-c3cccc(C4=CCCC4)c3)c2[C@H]1CCO`: the cytotoxicity call was “inactive”.
As for `COc1ccc(NC(=O)Nc2ccc3c(c2)[C@H]2C[C@@H](CC(=O)N4CCN(C)CC4)O[C@H](CO)[C@H]2O3)cc1`, the cytotoxicity call is “inactive”.
Regarding `COc1ccc([Si](C)(C)[C@@H]2[C@@H](CC(=O)N(CCO)Cc3ccccc3)O[C@]3(C(=O)N(Cc4cccc(N5CCCCC5=O)c4)c4ccccc43)[C@H]2C)cc1`, the cytotoxicity call was “inactive”.
On to `O=C(C[C@@H]1CC[C@H]2[C@@H](COC[C@@H](O)CN2Cc2ccccc2F)O1)N[C@@H]1CCN(Cc2ccccc2)C1`, for which the cytotoxicity call was “inactive”.
As for `Cc1noc(C)c1NC(=O)N(C)C[C@H]1Oc2ccc(NS(=O)(=O)c3ccccc3)cc2CC(=O)N([C@@H](C)CO)C[C@@H]1C`, the cytotoxicity call was “inactive”.
As to `c1cnc2c(SCc3nc4ccccc4s3)cccc2c1`, the cytotoxicity call is “active”.
The result for `CC(=O)OC[C@H]1O[C@H](C/C=N/O[C@H](C)c2cn([C@@H]3COC[C@H]3O)nn2)C=C[C@@H]1OC(C)=O` reads “inactive”; that for `C[C@@H]1CN([C@@H](C)CO)C(=O)Cc2cc(NC(=O)Nc3ccc4c(c3)OCO4)ccc2O[C@H]1CN(C)Cc1ccc(Oc2ccccc2)cc1`, “inactive”; that for `CCS(=O)(=O)N1Cc2nccn2C[C@H](Cn2ncccc2=O)C1`, “inactive”.
In the case of `Cl.Clc1ccc2c(c1)CCc1cccnc1C2=C1CCNCC1`, the cytotoxicity call was “active”.
In the case of `N=C(CN1CCCCC1)NO`, the cytotoxicity call was “inactive”.
In the case of `C[C@@H]1CCCCO[C@@H](CN(C)CC2CCCCC2)[C@@H](C)CN([C@H](C)CO)C(=O)c2cc(NC(=O)CCCCCC(=O)Nc3ccccc3N)ccc2O1`, the cytotoxicity call was “inactive”.
Take `C[C@H](CO)N1C[C@H](C)[C@H](CN(C)Cc2ccc(C(=O)Nc3ccccc3N)cc2)OCCCC[C@H](C)Oc2ccc(N(C)C)cc2C1=O`: the cytotoxicity call is “inactive”.
